# Screening data (PubChem)
# An excerpt weighted towards active compounds, which were near 12% of everything screened.
# PLK1 PBD inh – PLK1 (human) polo-box domain binding inhibition. P53350. Plk1 PBD binding of FITC phosphopeptide, fluorescence polarization. Potency, µM, for inactives: max response, negative = inhibition, most hits filed as inhibitors. actives 2.8% (n = 360,000). AID 720504; note: series mostly up to about 57 µM; % is set by controls: 0 for no effect and ±100 for the full control effect; nearly all actives have a fitted effect of over 65% in size
# BAZ2B inh – inhibitors of human BAZ2B bromodomain | Q9UIF8 | AlphaScreen BAZ2B-H3K14Ac peptide displacement | Potency, µM (doses to about 114 µM), for inactives: at the top dose activity change, negative = inhibition, most hits filed as inhibitors | actives 4.4% (n = 360,000) | AID 504333; note: % is set by controls: 0 for no effect and ±100 for the full control effect; nearly all actives have a fitted effect of over 60% in size
#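 BAZ2B 50 nM plus b-H3(5-23)K14Ac 50 nM, PBS pH 7.4/0.01% Tween-20, 30 min RT; compound added (max 110 uM), 30 min RT; streptavidin donor/Ni-chelate acceptor beads 10 ug/mL final, 20 min dark; AlphaScreen read.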
# JMJD2A Tudor inh – blocks the human JMJD2A Tudor domain. AlphaScreen JMJD2A-Tudor / H3K4me3 peptide binding. Potency, µM (top dose mostly 114 µM), inactives show at the highest dose activity change, negative = inhibition, actives largely listed as inhibitors. actives 4.4% (n = 390,000); note: % is set by controls: 0 for no effect and ±100 for the full control effect; nearly all actives have a fitted effect of over 50% in size
# HP1b chromo inh – HP1-beta chromodomain-methylated histone interaction inhibition. P83916. AlphaScreen HP1-beta / biotin-H3K9me3 peptide binding. Potency, µM (doses to about 114 µM), inactives show at the highest dose activity change, negative = inhibition, usual class: inhibitors. actives 0.56% (n = 390,000); note: nearly all actives have a fitted effect of over 70% in size
# Target sequence (P83916 whole entry, looked up): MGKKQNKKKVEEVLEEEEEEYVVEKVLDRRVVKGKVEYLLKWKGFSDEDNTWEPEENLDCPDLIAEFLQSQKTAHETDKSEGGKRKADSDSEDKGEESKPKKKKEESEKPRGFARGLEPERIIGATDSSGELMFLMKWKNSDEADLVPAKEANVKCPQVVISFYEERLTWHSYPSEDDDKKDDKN
#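 HP1-beta protein (50 nM final) preincubated 30 min at room temperature with biotinylated H3(1-18)K9me3 peptide (50 nM) in PBS pH 7.4, 0.01% Tween-20, then compound added for 30 min. AlphaScreen streptavidin donor/nickel chelate acceptor beads (10 ug/mL final), 30 min dark, luminescence read.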
# G9a block – G9a (human) methyltransferase inhibition. Q96KQ7. G9a H3K9 monomethylation, AlphaScreen, 2 h. Potency, µM (doses to about 102 µM), without a hit: at the top dose activity, negative = inhibition, actives largely listed as inhibitors. actives 8.8% (n = 350,000); note: % is set by controls: 0 for no effect and ±100 for the full control effect; nearly all actives have a fitted effect of over 75% in size
# Target sequence (Q96KQ7 913-1193 limits assumed): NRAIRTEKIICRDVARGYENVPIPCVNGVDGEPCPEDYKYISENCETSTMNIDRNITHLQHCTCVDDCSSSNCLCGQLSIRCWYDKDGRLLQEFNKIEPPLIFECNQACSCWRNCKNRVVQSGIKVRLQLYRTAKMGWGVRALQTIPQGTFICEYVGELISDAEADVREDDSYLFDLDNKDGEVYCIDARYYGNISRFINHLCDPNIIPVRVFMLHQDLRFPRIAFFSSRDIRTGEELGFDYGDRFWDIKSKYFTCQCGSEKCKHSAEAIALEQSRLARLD
#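 G9a (20 nM) preincubated 15 min RT with compounds, then 500 nM biotinylated H3K9 peptide and 20 uM SAM added; 2 h RT reaction. Monomethyl-H3K9 product detected by AlphaScreen with anti-H3K9me1 antibody, streptavidin donor and anti-rabbit IgG acceptor beads.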
# Sfp PPTase inh – blocks B. subtilis Sfp PPTase activity. Biochemical Sfp PPTase activity, qHTS. Potency, µM, without a hit: largest response in the series, negative = inhibition, actives largely listed as inhibitors. actives 3.5% (n = 310,000);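 note: the enzyme is Sfp with the accession as filed and its product quenches rhodamine fluorescence; 0% = enzyme reaction without inhibitor and -100% = no enzyme wells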
#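 Fluorescence-quenching assay with 15 nM Sfp, 5 uM rhodamine-CoA and 12.5 uM BHQ-2-labelled ybbR peptide in pH 7.6 Hepes/MgCl2 buffer. Enzyme was pre-incubated with compound for 15 min at room temperature. Rate was taken from the 30-min fluorescence change (525/598 nm).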
# * marks the source's active call; other numbers are inactive results; ? = inconclusive; . = no result shown; [ ] = another dose, or the depositor's remark. Calls come from the whole dose curve; as a rule, active = well fitted curve in the direction sought with a large enough effect; inconclusive = small, poorly fitted or top-dose-only effect, or another doubt; inactive = no such curve, though single readings can be large; an effect the other way counts as inactive or inconclusive. Potency is the fitted concentration of half-maximal effect.
SMILES,PLK1 PBD inh,BAZ2B inh,JMJD2A Tudor inh,HP1b chromo inh,G9a block,Sfp PPTase inh
NC(Cc1c[nH]c2ccc(OCc3ccccc3)cc12)C(=O)O (centres undefined),-24.1%,?,?,5.2%,44.7µM*,-11.0%
Cc1cc(C)nc(SCc2ccc(C(=O)N/N=C/c3ccc(C(=O)O)cc3)cc2)n1,-19.5%,-22.5%,-12.0%,8.1%,-0.7%,10.8%
CCOC(=O)CSc1nc2sc3c(c2c(=O)n1CC)CCCC3,.,2.5%,-8.8%,37.3%,?,.
O=C(CNS(=O)(=O)c1ccc(Br)s1)N1CCN(c2ccc(F)cc2)CC1,-23.0%,-34.7%,-20.1%,-11.4%,5.7%[59 µM],2.9%
NC[C@H](O)c1ccc(O)c(O)c1,-17.9%,?,7.94µM*,-8.3%,9.47µM*,?
CCOc1ccc(C(=O)NC(=S)Nc2cccnc2)cc1,-7.3%,-14.4%,-7.0%,20.0%,?,?
CCOc1ccc(C(=O)C(CCC(CN(C)C)C(=O)c2ccc(OCC)cc2)CN(C)C)cc1 (centres undefined),26.7µM*,?,?,51.5%,?,-20.3%
CCOc1ccccc1CNC(=O)C1CCCN(c2ncnc3onc(-c4ccc(F)cc4)c23)C1 (centres undefined),.,9.5%[57.1 µM],-14.2%,19.8%,1.1%[59 µM],.
Cc1ccc(OCC(=O)Nc2cccc(O)c2)cc1C,-6.1%,63.3%,-24.3%,42.9%,-6.9%[2.33 µM],-12.7%
CC(=O)C1=C(O)C(=O)N(c2ccc(Br)cc2)C1c1ccc(Br)cc1 (centres undefined),-14.3%,?,-11.0%,13.3%,50.1µM*,-6.6%
CCOC(=O)c1cc(-c2ccc(F)cc2)n(CCC(=O)NC2CCCCC2)c1C,.,-6.2%,-9.3%,3.2%,-10.3%[59 µM],.
Cn1c(CCc2nc3ccccc3[nH]2)n[nH]c1=S,-19.8%,0.3%,7.94µM*,16.7%,?,?
C/C(=N\Nc1nc2ccccc2s1)c1ccc(Br)s1,-4.0%,?,?,-10.9%,35.5µM*,9.1%
O=C(COC(=O)c1cnccn1)c1ccc(Cl)cc1,-0.1%,?,5.8%,48.9%,-4.6%,19.7%
COc1ccccc1CNc1cc(-c2ccoc2)ncn1,.,.,.,.,1.1%[0.501 µM],28.2µM*
COc1ccc(-c2cnnn2-c2ccc([N+](=O)[O-])cc2)cc1,2.3%,?,-33.2%,-23.1%,-14.8%,15.1%
CC1CN(C(=S)NC(=O)c2ccccc2)CC(C)O1 (centres undefined),-6.0%,-38.1%,-25.0%,24.4%,70.8µM*,-24.6%
COc1cc(CN2CCC(n3nccc3NC(=O)CCCc3ccccc3)CC2)ccc1F,-0.4%,-11.5%[57.1 µM],-7.8%,78.4%,-0.4%,4.6%
COCCNCCCCOc1ccccc1-c1ccccc1,-3.5%,56.2µM*,3.16µM*,?,7.08µM*,22.7%
CC(=O)c1cccc(NC(=O)CCc2nnc3ccc(N4CCOCC4)nn23)c1,4.3%,-15.2%[57.1 µM],-3.0%,34.9%,0.5%,11.5%
CCOC(=O)C1=C(C)NC(=NC)SC1c1ccccc1 (centres undefined),21.2µM*,-24.7%,?,-18.4%,2.5%,14.7%
O=C(NCCc1ccccc1)c1cc(-c2ccccc2)nc2n[nH]c(-c3ccccc3)c12,.,-3.0%,-19.8%,18.4%,-0.2%[59 µM],.
C#CCOCCOCCOCCNc1nc(N2CCN(C(=O)[C@H]([C@@H](C)O)n3cc(CCCCN)nn3)CC2)nc(N2CCN(C(=O)[C@H](CCCCN)n3cc(CCC(=O)O)nn3)CC2)n1,-2.0%,?,-20.1%,32.8%,?,.
CCCCCC(=O)NNC(=S)NC(=O)c1ccc([N+](=O)[O-])cc1,10.6µM*,-36.8%,?,?,2.51µM*,35.5µM*
C=CCn1c(SCC(=O)NC2(C)CCS(=O)(=O)C2)nc2ccccc21 (centres undefined),5.4%,.,6.2%,10.8%,.,.
SMILES,PLK1 PBD inh,BAZ2B inh,JMJD2A Tudor inh,HP1b chromo inh,G9a block,Sfp PPTase inh
CCN(CCNC(=O)C1CCN(Cc2nc(-c3cccc(Cl)c3)oc2C)CC1)c1ccccc1,2.8%,39.8µM*,39.8µM*,?,?,?
COc1ccc(/C=N/NC(=O)c2ccccc2F)cc1CN1CCN(c2ccc(F)cc2)CC1,-3.5%,50.1µM*,-25.2%,-18.5%,-50.9%[59 µM],2.6%
COC(=O)c1ccccc1S(=O)(=O)Nc1ccc2cn[nH]c2c1,-6.9%,-2.9%,-0.3%,49.4%,44.7µM*,-1.7%
CN(C)c1ccc(Sc2ccc3nc(N)nc(N)c3c2)cc1,0.8%,.,.,.,.,.
COc1ccc(CCn2c(NN=C(C)C)nc3c2c(=O)[nH]c(=O)n3C)cc1,0.0%,?,-32.1%,25.6%,-45.1%[59 µM],56.2µM*
Cc1c(C(=O)N2CCOCC2)c(S(=O)(=O)Nc2cccc(Br)c2)c(C)n1C,26.7µM*,-14.4%,?,?,.,-2.4%
Cc1csc(=Nc2ccccc2)n1C,-4.5%,50.1µM*,-13.2%,28.7%,?,-8.3%
COC(=O)[C@@]1(Cc2ccc(F)cc2)[C@H]2c3cc(C(=O)N(C)C)n(Cc4nc5ccccc5[nH]4)c3C[C@H]2CN1C(=O)c1ccccc1,-0.1%,?,?,-2.2%,50.1µM*,-4.4%
Cc1ccccc1C(=O)Nc1sc2c(c1C(=O)N1CCCCC1)CCC(C)C2 (centres undefined),.,?,-27.0%,8.7%,-33.2%[59 µM],.
CCNc1ncc2nc(CCc3ccccc3)c(=O)n(C3CC3)c2n1,.,.,.,.,3.8%[0.501 µM],5.1%
CCN(CC)c1ccc(S(=O)(=O)N2CCOCC2)cc1NC(=O)CNCc1ccccc1,-9.6%,50.1µM*,89.1µM*,?,?,35.5µM*
COc1cc(/C=N/NC(=O)NC23CC4CC(CC(C4)C2)C3)ccc1O,-0.4%,?,-32.9%,0.9%,56.2µM*,-12.6%
Cc1[nH]c2ccc(C(=O)Nc3ccc(F)cc3)cc2c1C,.,?,?,1.2%,-32.4%[59 µM],.
S=c1[nH]nc(-c2ccc3ccccc3n2)n1-c1ccc2ncccc2c1,-22.1%,?,-16.0%,15.9%,2µM*,?
CCOc1ccc(CN(C)CCc2ccccn2)cc1,-5.9%,56.2µM*,17.8µM*,25.1µM*,17.8µM*,?
COc1ccc(Nc2cc(C(=O)NCc3ccco3)c3ccccc3n2)c(OC)c1,-9.9%,50.1µM*,?,-23.6%,?,-10.7%
COc1cccc(S(=O)(=O)N(C)C[C@@H]2Oc3ncc(C#CCN(C)C)cc3C(=O)N([C@H](C)CO)C[C@H]2C)c1,-25.0%,.,.,.,.,.
COc1ccc(S(=O)(=O)N2CCC(C(=O)NCCc3c[nH]c4ccccc34)CC2)cc1,-1.8%,-8.9%,-32.8%,4.0%,-11.8%,4.0%
O=C1CCc2cc(NS(=O)(=O)c3ccc(F)cc3)cc3c2N1CCC3,-1.3%,8.9%,-15.2%,8.8%,?,.
